CHX counter = counter-screen for Shiga toxin inhibitors: cycloheximide protein synthesis inhibition; cell reporter, cycloheximide protein synthesis inhibition counterscreen; max response, %; actives 12% (n = 300,000); AID 2314; in the data active = max response mostly above about 13%, no sharp cut-off; inactive = mostly below about 14%; note: read at 38.3 µM for the half of the compounds with a filed dose; 0% is about no effect
SARS PLpro yeast = inhibitors of SARS-CoV papain-like protease in yeast. S. cerevisiae expressing SARS-CoV PLpro, growth rescue. Potency, µM (titrated, usually from 32.9 µM), for inactives: at the highest dose activity, positive = growth rescue, most hits filed as activators. actives 0.19% (n = 330,000); calls by dose curve; note: potency is the fitted concentration of half-maximal effect; 0% is about no effect; nearly all actives have a fitted effect of over 55% in size
Pf growth 48h = P. falciparum growth inhibition at 48 hours (one generation); AID 504832; P. falciparum luciferase growth in erythrocytes, 48 h; actives 5.9% (n = 310,000); Potency, µM (series often up to 28.7 µM), for inactives: top-dose activity change, negative = inhibition, most hits filed as inhibitors; note: potency is the fitted concentration of half-maximal effect; % is set by controls: 0 for no effect and ±100 for the full control effect
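First compound was added to culture medium, then infected red cells at 0.1% parasitemia and 2% hematocrit (final). After incubation at 37 C under 5% CO2, luciferase detection reagent was dispensed and light output recorded.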
Pf growth 96h = P. falciparum growth inhibition at 96 hours; P. falciparum luciferase reporter growth, 96 h; Potency, µM (titrated, usually from 28.7 µM), without a hit: at the highest dose activity change, negative = inhibition, hits mostly inhibitors; actives 6.9% (n = 320,000); note: potency is the fitted concentration of half-maximal effect; % is set by controls: 0 for no effect and ±100 for the full control effect
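Readout is luminescence from an integrated firefly luciferase in P. falciparum. Red cells, 2% hematocrit and 0.05% parasitemia final, were cultured with compound through two parasite generations (96 hours) at 37 C, 5% CO2.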
Shiga toxin inh = Shiga toxin inhibition; Vero cells, Shiga toxin protein synthesis inhibition reporter; AID 2315; actives 9.2% (n = 290,000); inhibition, % at 38.7 µM; in the data active = inhibition mostly above about 28%, no sharp cut-off; inactive = mostly below about 43%; note: 0% is about no effect
NS1 inh = influenza NS1 inhibition; Potency, µM (doses to about 46.1 µM), for the others: at the highest dose activity, positive = more growth; actives 0.4% (n = 270,000); calls by dose curve; note: potency is the fitted concentration of half-maximal effect; actives are rising curves; nearly all actives have a fitted effect of over 50% in size
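Compounds were scored for reversing the slow growth caused by influenza A NS1 in S. cerevisiae, measured by optical density at 600 nm. Assay medium contained 2% galactose at pH 6.0; NS1-free yeast of the same strain were the positive control.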
Active calls of the source: *; i = inactive; ? = inconclusive; / = no result shown. Only some compounds are listed: those with a hit (about 21% of all), similar ones and a draw of the others. Unless noted, calls come from the whole dose curve; as a rule, active = well fitted inhibition curve with a large enough effect; inconclusive = small, poorly fitted or top-dose-only effect, or another doubt; inactive = no such curve, though single readings can be large or run the other way.

SMILES	CHX counter	SARS PLpro yeast	Pf growth 48h	Pf growth 96h	Shiga toxin inh	NS1 inh
NC(=O)c1ccc(N2CCN(c3ccc(O)cc3)CC2)c([N+](=O)[O-])c1	-4	-1%	?	1.7µM*	1	3%
Oc1ccc(/C=N/N2CCN(c3ccccn3)CC2)cc1	27*	1%	64%	97%	101*	-4%
CC1CCC/C(=N\Nc2ccc(Cl)c(C(=O)O)c2)C1 (stereo not drawn)	165*	-18%	157%	228%	60*	11%
O=S1(=O)c2cccc3cccc(c23)N1Cc1ccc(-c2nnco2)cc1	-9	-9%	-12%	/	12	-20%
Clc1ccc(Nc2ccc(Cl)nn2)cc1	13	-3%	4%	35%	48*	-3%
COCCNC(=S)N1CCOCC1	-2	-12%	16%	79%	5	-13%
Cc1ccc(NC(=O)C2CCN(S(=O)(=O)c3ccc4c(c3)NC(=O)CO4)CC2)cc1	4	3%	?	13µM*	-6	2%
N#Cc1ccc(Cl)cc1NC(=O)CSc1nc2nc(-c3cccs3)cc(C(F)(F)F)c2c(=O)[nH]1	-1	0%	30%	38%	-3	-3%
Cc1cc(-c2ccccc2)n(-c2ccc(C(N)=O)cc2)n1	4	20%	5%	?	7	8%
S=c1[nH]c(-c2ccc(Br)cc2)cn1CCc1ccccc1	14	-4%	?	13µM*	-12	/
C#CCOCCOCCOCCNc1nc(N2CCOCC2)nc(N2CCN(C(=O)CCCCCCCCCCNC(=O)[C@@H]([C@H](C)CC)n3cc(CCCCCN)nn3)CC2)n1	/	-2%	1.2µM*	0.83µM*	/	/
COc1ccc(S(=O)(=O)NCCc2cn3nc(C)c(C)nc3n2)cc1F	-2	3%	23%	36%	-1	-2%
O=C(NC1CC1)C1CCN(C2CCN(C(=O)/C=C/c3cccc(F)c3F)CC2)CC1	-2	1%	-23%	24%	1	3%
CCN(CC)c1ccc(CNc2nc3ccccc3n2C)cc1	8	0%	7%	16%	44*	0%
CC1CN(C(=O)COC(=O)c2nn(-c3ccccc3)c(=O)c3ccccc23)CC(C)O1 (stereo not drawn)	10	1%	-7%	3%	16	-4%
COc1ccc(N2CCN(C(CNC(C)=O)c3ccc4c(c3)OCO4)CC2)cc1 (stereo not drawn)	-4	6%	16%	66%	-2	6%
Cc1cc(N/N=C/c2ccccc2)nc(N)n1	20*	-1%	?	-23%	50*	1%
CCCCn1c(SCC(=O)NC2CCS(=O)(=O)C2)nc2cc(S(N)(=O)=O)ccc21 (stereo not drawn)	-4	1%	?	?	-3	/
CCOc1cc(/C=C2\C(=O)N(Cc3ccco3)C(C)=C2C(=O)OC)ccc1O	1	0%	-14%	-51%	29	8%
N#C/C(=C\c1ccc(OCc2ccccc2)cc1)C(=O)Nc1ccc(C(=O)O)cc1	26*	2%	10%	34%	46*	-56%
OC(CNCCC1C=Nc2ccccc21)Cn1c2ccc(Cl)cc2c2cc(Cl)ccc21 (stereo not drawn)	-11	-41%	2.6µM*	?	-26	?
CC(C)(C)c1ccc(OCCCC(=O)Nc2ccc(S(N)(=O)=O)cc2)cc1	10	2%	-16%	-48%	-3	/
Cc1ccc(C(C)C)c(OCC(=O)NNC(=O)Cc2ccc(S(=O)(=O)N3CCOCC3)s2)c1	/	0%	/	/	/	/
C=C(C)CN(CC)C(=O)CCc1nnc(CCCc2ccccc2)o1	39*	-1%	43%	9%	61*	-3%
CC(C)=C(NC(=O)c1ccccc1)C(=O)Nc1cccc(C(=O)O)c1	-3	-1%	-5%	3%	-1	1%
CC(=O)Oc1ccc(C(=O)Nc2cccc(C(=O)NC(C)(C)C)c2)cc1	-2	1%	-4%	5.2µM*	43	/
CN(C)C(=O)c1nc2ccccc2s1	28*	-5%	33%	19%	74*	-3%
CCCNC(=O)c1cc(-c2ccc(Br)cc2)on1	34*	?	43%	?	66*	3%
C=CCSc1nnc(NC(=O)c2cccc(S(=O)(=O)N(C)c3ccccc3)c2)s1	3	5%	20%	-21%	7	16%
O=C(Nc1ccccc1Cl)c1ccccc1Cl	14	-1%	28%	46%	8	-42%

Screening results deposited in PubChem by National Center for Advancing Translational Sciences (NCATS).
